This passage reports outcome results from PubChem BioAssay (Tox21).

Activity calls are given as the source filed them. The call rests on the fitted dose curve; in most records, active means well fitted curve in the direction sought with a large enough effect in the repeat runs; inconclusive means weak or mixed curves; inactive means flat fitted curve, though single readings scatter.

The nature of this assay: qHTS assay to test for compound auto fluorescence at 460 nm (blue) in HepG2 cells (AID 720687). Conditions: autofluorescence 405/460 nm, 1 h; series mostly up to 91.3 µM. From the text:
U.S. Tox21 Program National Center for Advancing Translational Sciences [NCATS] NIH Chemical Genomics Center [NCGC] U.S. Environmental Protection Agency [EPA] National Institutes of Environmental Health Sciences [NIEHS] National Toxicology Program [NTP] U.S. Food and Drug Administration [FDA] Tox21 Assay Overview: Compound auto fluorescence often interferes with screening of the compound library against various biological targets and signaling pathways. Some of these compounds may have fluorophoric properties. Such properties may interfere with the assay outputs resulting in false positives and/or negatives. To decrease such complications and ensure the compound activities are relevant in terms of biological response, the Tox21 10K compound library was screened for auto fluorescence. From the fluorophores used as reporter signals in our screening assays, the auto fluorescence equivalencies of compounds against three fluorophores have been evaluated: Triamterene, Fluorescein and Rose Bengal sodium for blue, green and red fluorescence, respectively. The fluorescence intensities were measured using Excitation/Emission wavelengths at 405/460nm, 485/535nm and 540/590nm for blue, green and red labels, respectively. This assay includes the blue fluorescence data.
Tox21 Assay Protocol Summary: 2,000 HepG2 cells in 5 uL of culture medium (MEM containing 10% FBS) per well were dispensed into black wall/clear bottom 1536-well plates using a Multidrop Combi Dispenser (ThermoFisher Scientific, Waltham, MA). The assay plates were incubated overnight at 37 C to allow cell attachment to the well bottom, followed by the transfer of 23 nL compound or DMSO vehicle by a pintool work station (Kalypsys , San Diego, CA). After the assay plates were incubated for 1 hr at 37 C and 5% CO2, fluorescence intensities in the assay plates were measured by an Envision (PerkinElmer, Shelton, CT) plate reader using three labels for measuring blue, green and red fluorescence at […] 460, 535 and 590 nm respectively.
(In qHTS, concentration-response curves come from the screen itself.)
On to `CC(=O)O[C@]1(C(C)=O)CC[C@H]2[C@@H]3C=C(Cl)C4=CC(=O)[C@@H]5C[C@@H]5[C@]4(C)[C@H]3CC[C@@]21C`, for which the call was inactive. In the case of `Oc1ccc(O)cc1`, the outcome was inactive. Then `CCCCOCCOCCOCCO`, with “inactive”.

For `COc1ccc(C(=O)CC(=O)c2ccc(C(C)(C)C)cc2)cc1`, the result was inactive.

`O=C(Nc1ccc(Cl)cc1)Nc1ccc(Cl)c(Cl)c1`: the call was inactive. Then `S=C(NC1CCCCC1)NC1CCCCC1`, with “inactive”.

For `OC(CCl)CCl`, the molecule was called inactive. The result for `Cc1c(C(N)=O)cc([N+](=O)[O-])cc1[N+](=O)[O-]` reads “inactive”. Then `Cc1c(OCC(F)(F)F)ccnc1CS(=O)c1nc2ccccc2[nH]1` (stereo not given), with “inactive”; and `CC(=O)C1(C)CC2=C(CCCC2(C)C)CC1C` (stereo not given), with “inactive”. Then `O=C(c1ccc(OCCN2CCCCC2)cc1)c1c(-c2ccc(O)cc2)sc2cc(O)ccc12`, with “inactive”.

`CC(=O)CC/C=C(\C)CCC=C(C)C`: the outcome was inactive.

Turning to `COc1ccccc1/C=C/C=O`, the molecule was classed as inactive.

Consider `Nc1ccc(Nc2ccccc2)cc1`, for which the call was inactive. Regarding `Cc1ccc(C)c(O)c1C`, the outcome was inactive. Then `C/C=C/C(=O)O`, with “inactive”; and `Nc1ccc(Cl)cc1Cl`, with “inactive”; and `CC(C)OC(=O)C(C)(C)Oc1ccc(C(=O)c2ccc(Cl)cc2)cc1`, with “inactive”. On to `O=C(O)c1ccccc1Nc1cccc(C(F)(F)F)c1`, for which the molecule was classed as inactive. The result for `COC(=O)CCC(=O)OC` reads “inactive”. The result for `CC(C)(C)NC(=O)[C@H]1CC[C@H]2[C@@H]3CC[C@H]4NC(=O)C=C[C@]4(C)[C@H]3CC[C@]12C` reads “inactive”. Take `O=Cc1ccccc1O`: the molecule was classed as inactive.

Regarding `Nc1ccccc1N`, the molecule was called inactive. Then `CCC(C)c1ccccc1O` (stereo not given), with “inactive”; and `Cc1cccc(N(C)C(=S)Oc2ccc3ccccc3c2)c1`, with “inactive”. The result for `Nc1ncn([C@@H]2O[C@H](CO)[C@@H](O)[C@H]2O)c(=O)n1` reads “inactive”; that for `COc1cccc2c1C(=O)c1c(O)c3c(c(O)c1C2=O)C[C@@](O)(C(=O)CO)C[C@@H]3O[C@H]1C[C@H](N)[C@H](O)[C@H](C)O1`, “inactive”.

`CCCCCCCCCCCO`: the call was inactive. As for `COC(=O)Nc1nc2ccc(S(=O)c3ccccc3)cc2[nH]1` (stereo not given), the outcome was inactive. The result for `Nc1ccc(S(=O)(=O)Nc2cnc3ccccc3n2)cc1` reads “inactive”; that for `O=P(O)(O)O`, “inactive”; that for `C=C(C)C1CC=C(C)CC1` (stereo not given), “inactive”.

`O=C(/C=C/c1ccccc1)OCc1ccccc1`: the result was inactive. Then `c1ccc2sc(SSN3CCOCC3)nc2c1`, with “inactive”; and `CCCCOCCOCCO`, with “inactive”.

`COc1c(Cl)c(Cl)c(Cl)c(Cl)c1Cl`: the result was inactive. Then `COC(C)COC(C)COC(C)CO` (stereo not given), with “inactive”.

Turning to `Cc1[nH]c(=O)c(C#N)cc1-c1ccncc1`, the molecule was called inactive.

For the molecule `CC1=CC2C3CC(C=C3C)C2C1` (stereo not given), the molecule was called inactive. Consider `CNCCCC12CCC(c3ccccc31)c1ccccc12`, for which the molecule was called inactive.
